# High-throughput results as filed in PubChem BioAssay.
# Pol iota inh – qHTS for Inhibitors of Polymerase Iota; DNA polymerase iota (Homo sapiens), Q9UNA4; Pol iota fluorescent replication assay, 10 min; Potency, µM (top dose mostly 115 µM), actives largely listed as inhibitors; 1% of 390,000 active
#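 Fluorescent replication assay read twice, at 0 min and 10 min after adding 50 nM (final) substrate. Enzyme (10 nM) and compounds were first incubated 15 min at room temperature; enzyme-free buffer wells were negative controls.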
# POLB inh – qHTS Assay for Inhibitors of DNA Polymerase Beta; Pol beta primer extension/strand displacement, fluorescence kinetic; 1.3% of 340,000 active; Potency, µM (highest dose often 114 µM), hits mostly inhibitors; P06746; AID 485314, 2010
#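 Kinetic readout of DNA synthesis with strand displacement by Pol beta. Compound and 10 nM enzyme sit 15 min at room temperature; 50 nM substrate starts the reaction, read immediately and at 10 min.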
# POLH inh – qHTS for Inhibitors of Polymerase Eta; DNA polymerase eta (Homo sapiens), Q9Y253; recombinant Pol eta, fluorescent DNA replication assay; Potency, µM (top dose mostly 114 µM), usual class: inhibitors; 1.2% of 390,000 active
#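 Pol eta at 10 nM preincubated with compounds 15 min at room temperature; reaction started with fluorescent substrate (50 nM final) and read kinetically at 0 and 10 min.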
# Tb PGK inh – qHTS Assay to Find Inhibitors of Phosphoglycerate Kinase; Phosphoglycerate kinase, glycosomal (Trypanosoma brucei brucei), P07378; PGK/GAPDH coupled, Kinase-Glo luminescence, 60 min; Potency, µM (doses to about 57.5 µM), usual class: inhibitors; 0.043% of 380,000 active; further: nearly all actives have a fitted effect of over 60% in size
# Target sequence (P07378 whole entry, looked up): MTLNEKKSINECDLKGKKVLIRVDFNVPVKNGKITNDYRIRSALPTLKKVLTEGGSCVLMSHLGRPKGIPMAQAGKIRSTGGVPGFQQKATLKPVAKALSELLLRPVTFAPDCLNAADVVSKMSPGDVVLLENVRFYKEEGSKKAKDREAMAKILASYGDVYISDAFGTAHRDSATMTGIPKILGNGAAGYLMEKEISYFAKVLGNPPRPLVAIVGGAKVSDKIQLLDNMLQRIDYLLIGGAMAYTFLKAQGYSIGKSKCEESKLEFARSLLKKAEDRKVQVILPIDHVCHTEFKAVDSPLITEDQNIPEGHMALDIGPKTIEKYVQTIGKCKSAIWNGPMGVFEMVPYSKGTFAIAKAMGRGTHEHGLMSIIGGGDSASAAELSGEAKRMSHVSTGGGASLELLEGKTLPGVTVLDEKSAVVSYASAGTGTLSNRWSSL
#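 Luminescent ATP detection (Kinase-Glo Plus) follows a 60-minute room-temperature incubation, with wells lacking PGK as controls. Buffer: 100 mM TEA (pH 7.6), 5 mM MgCl2, 0.01% Tween-20. Coupling enzyme GAPDH (100 nM final) supplies unstable 1,3-BPG in-well.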
# Pol kappa inh – qHTS for Inhibitors of Polymerase Kappa; 0.53% of 400,000 active; DNA polymerase kappa (Homo sapiens), Q9UBT6; AID 588579, 2011; Potency, µM (titrated, usually from 107 µM), hits mostly inhibitors; purified Pol kappa, fluorescent DNA synthesis assay, 10 min
#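 Enzyme at 10 nM met test compounds for 15 min at room temperature. Substrate addition (50 nM final) began the reaction, which was monitored by fluorescence at 0 and 10 min.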
# FEN1 inhibitor – qHTS Assay for the Inhibitors of Human Flap endonuclease 1 (FEN1) | P39748 | Recombinant FEN1 flap cleavage, fluorescence, 15 min | Potency, µM (top dose mostly 114 µM), usual class: inhibitors | 0.35% of 390,000 active | AID 588795, 2011; further: nearly all actives have a fitted effect of over 65% in size
#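 Nuclease activity of 10 nM FEN1 was measured after 15 min of room-temperature exposure to titrated compounds, by adding 50 nM flap substrate and reading plates at 0 and 15 min.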
# Hits are given with their value; – = inactive; ? = inconclusive; · = not tested or not shown; ! = a repeat was not active; [ ] = dose if it differs, or a comment. An excerpt weighted towards active compounds, which were near 2.4% of everything screened. The call rests on the fitted dose curve; in most records, active means well fitted curve in the direction sought with a large enough effect; inconclusive means small, poorly fitted or top-dose-only effect, or another doubt; inactive means no such curve, though single readings can be large; an effect the other way counts as inactive or inconclusive.
SMILES,Pol iota inh,POLB inh,POLH inh,Tb PGK inh,Pol kappa inh,FEN1 inhibitor
O=S(=O)(O)c1cc(O)c2c(O)c(N=Nc3cc(Cl)ccc3O)c(S(=O)(=O)O)cc2c1,22µM,32µM,35µM,?,16µM,?
CCCCCn1c(C)c2c(OCC)cccc(=O)c2c1C,?,–,–,–,–,–
CC(C)OC(=O)C(C(=O)OC(C)C)=C1SC=CS1,·,·,·,·,–,·
O=C(O)c1ccc(O)c(O)c1,?,25µM,–,–,–,–
O=c1c(-c2ccc(Cl)cc2)coc2c(CN3CCCCC3)c(O)ccc12,32µM,–,–,–,–,–
Cc1cc(/C=C/c2c(C)cnc3ccccc23)ccc1N(C)C,?,·,·,·,–,–
C[n+]1c(/C=C/c2ccnc3ccccc23)cc(/C=C/c2ccnc3ccccc23)c2ccccc21,?,·,·,·,–,10µM
COc1ccc(C2CC(=O)Nc3c2c(=O)[nH]c2nc4ccccc4n32)cc1 (configuration not stated),–,–,–,–,–,–
COc1cc(C2C(C#N)=C(N)OC3=C2C(=O)CCC3)c([N+](=O)[O-])cc1OC (configuration not stated),7.1µM,–,20µM,–,89µM,?
O=C(Nc1ccc(Cl)cc1Cl)c1cc(S(=O)(=O)N2CCC3(CC2)OCCO3)ccc1F,–,–,–,–,–,–
COc1ccc2c(c1)O/C(=C\c1ccco1)C2=O,–,?,–,–,–,–
COc1cc(Cl)c(C)cc1NC(=O)C1CCCN(c2ncnc3onc(-c4ccc(F)cc4)c23)C1 (configuration not stated),–,–,–,–,–,–
O=C(Nc1nnc(SCc2ccc(F)cc2)s1)c1ccc2ncsc2c1,3.2µM,–,–,–,–,?
CCCC1Cc2nc(Cl)c(C#N)cc2CO1 (configuration not stated),?,45µM,?,–,–,–
CC(=O)Nc1cccc(NC(=O)CCn2cnc3cc(C)c(C)cc32)c1,?,25µM,?,–,–,–
CN(C)c1ccc(/C=C/c2ccc3ccccc3[n+]2C)cc1,40µM!,18µM,?,–,50µM,40µM
CC(C)c1nn2c(=O)cc(COC(=O)c3ccc(NC(=O)C4CCCCC4)cc3)nc2s1,–,–,79µM,–,–,–
CCOC(=O)N1CCN(Cc2nc3cc(NC(=O)C(C)C)ccc3n2C(C)C)CC1,–,–,–,–,–,–
COc1ccc(/C=c2\sc3nc(-c4ccccc4OC)nn3c2=O)c(OC)c1,–,–,?,–,–,–
CC(=O)c1ccc(NC(=O)c2ccc3nc(-c4ccco4)c(-c4ccco4)nc3c2)cc1,3.16µM,2.82µM,2.82µM,?,7.94µM,50.1µM
Cc1ccc(NC(=O)c2sc3nc[nH]c(=O)c3c2C)cc1C,–,–,–,–,–,–
Cc1ccc(S(=O)(=O)Nc2ccc3cc([N+](=O)[O-])ccc3c2[N+](=O)[O-])cc1,?,·,79.4µM,–,–,–
CC(=O)Nc1nnc(SCc2ccc(F)cc2)s1,–,–,–,–[11.5 µM],–,–
c1cc2c3c(c1)CCCN3CCC2,–,·,·,·,–,–
Nn1cnnc1N/N=C/c1ccc(Cl)c([N+](=O)[O-])c1,3.2µM,?,–,–,–,?
SMILES,Pol iota inh,POLB inh,POLH inh,Tb PGK inh,Pol kappa inh,FEN1 inhibitor
Cc1cccc(N2CCN(C(=O)NCc3noc4ccccc34)CC2)c1C,–,?,–,–,–,89µM
COc1ccc2c(c1)c1ccc3c(c1n2C)C(=O)C=CC3=O,18µM,–,–,–,–,?
Cc1ccccc1OCC(=O)NCC(=O)N/N=C/c1ccc(Br)o1,–,?,25µM,–,–,–
CCn1cc2nc(SCC(=O)Nc3ccccc3C(F)(F)F)n(Cc3ccc(C)cc3)c(=O)c2n1,45µM,10µM,–,–,?,?
Cc1ccc(-c2ccc(/C=C3\SC(N4CCOCC4)=NC3=O)o2)cc1,–,–,?,–,–,?
CC(C)(C)C1CCc2c(sc(NC(=O)C3CC=CCC3C(=O)O)c2C#N)C1 (configuration not stated),–,71µM,?,–,–,–
CSc1ccc(/C=C/c2nc3ccccc3n2S(=O)(=O)c2ccc(Br)cc2)cc1,?,–,–,?,–,–
CCNc1ccc(Br)cc(C(=O)/C=C/c2ccccc2Cl)c1=O,?,·,79µM,–,?,–
Cc1ccc(O)c(N=CC2=C(O)c3ccccc3C2=O)c1,?,?,17.8µM,–,–,–
Cc1ccc(S(=O)(=O)N2CCCc3cc(NC(=O)c4ccc(C(C)(C)C)cc4)ccc32)cc1,–,–,–,–,–,–
CNC(=O)COc1ccc(Nc2nnc(-c3ccc(C)c(S(N)(=O)=O)c3)c3ccccc23)cc1,–,–,40µM,–,–,–
COc1ccc2c(Sc3ccc(Cl)cc3)c(C(=O)N3CCCCC3)[nH]c2c1,–,–,–,–,–,–
Nc1ccc(Oc2ncccn2)cc1,?,–,40µM,·,–,–
Cc1ccc(O)c(C(=O)c2cc(C#N)c(=O)n(-c3nccs3)c2)c1,?,25µM,40µM,–,–,–
O=c1c(-c2ccc(F)cc2)nc2cnc(N3CCNCC3)nc2n1Cc1ccc(F)cc1,·,·,·,·,–,·
CC(C)[C@H]1COCCS(=O)(=O)N1Cc1cccc([N+](=O)[O-])c1,?,·,·,·,?,–
O=Cc1cccc(Oc2ncccn2)c1,–,–,–,–,–,–
COC(=O)c1ccccc1NC(=O)c1cnn2c1NC(=C1CC1)C=C2C(F)F,–,·,·,·,–,–
Cc1cc(Oc2ccccc2)nc(C#N)n1,?,·,·,·,–,–
NC(=O)CN1CCN(CCN2C(=O)c3cccc4cccc(c34)C2=O)CC1,–,–,–,–,–,–
C=CCN(CC=C)c1cnn(-c2nc3ccccc3[nH]2)c(=O)c1Cl,–,0.224µM,–,–,–,–
COC(=O)c1cccc(-n2c(C)cc(C=O)c2C)c1,–,–,–,–,–,–
CCC(=O)Oc1ccc(C/C(=N\O)c2ccc(O)cc2O)o1,20µM,?,79µM,–,28µM,–
COC(=O)c1ccc(-n2nnc(-c3nsc(NC(=O)c4ccc(Cl)cc4)n3)c2C)cc1,?,56µM,–,–,–,–
Cn1c(SCC(=O)N2CCOCC2)ncc(C(=O)Nc2ccc(F)cc2)c1=O,–,–,–,–,–,–
Cc1cc(-c2ccccc2)nc(Nc2nc3c(C)cccc3c(=O)[nH]2)n1,–,·,45µM,–,–,–
Cn1c(SCC(=O)NCC2CCCO2)nc2scc(-c3ccccc3)c2c1=O (configuration not stated),–,·,–,–,–,–
COc1ccc(C2Nc3ccccc3C(=O)N2Cc2ccco2)cc1COc1ccc(F)cc1 (configuration not stated),–,–,–,–,–,–
